PubChem BioAssay AID1159580 (chemical genetic matrix, 2015)
Hit rate of the full screen: of about 5,500 compounds, about 2,000 (36%) were called active. Roughly 18% stayed inconclusive and do not appear here. Cut-off read from the data, not from the text of the source: active = normalized growth mostly below about 0.91 (no sharp cut-off); inconclusive = no clear call, values can overlap the other calls; inactive = mostly above about 0.92. The list shows a part of the results.

Experiment: chemical genetic growth profiling, strain panel (AID 1159580);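 note: tested at 20 µM; growth read once vehicle control cultures reached saturation at 30 °C; 1 = growth at the plate median or of vehicle wells; lower values mean less growth of the strain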
Conditions: S. cerevisiae deletion strains, growth OD

Measured: normalized growth

O=C(O)CCCCCCCC(O)C(O)CCCCCCO (stereo not given)
inactive: locus YHR030C, strain SLT2, hits give low values 1.02 | locus YHR079C, strain IRE1, hits give low values 1.01 | locus YJL095W, strain BCK1, hits give low values 1 | locus YJR066W, strain TOR1, hits give low values 0.935 | locus YLR113W, strain HOG1, hits give low values 0.987 | locus YNL183C, strain NPR1, hits give low values 0.954 | locus YOR231W, strain MKK1, hits give low values 0.991 | locus YPL256C, strain CLN2, hits give low values 1.01

Cn1cnc2c(NCc3ccccc3)nc(NCCO)nc21
inactive: locus YAL013W, strain DEP1, hits give low values 0.989 | locus YAL040C, strain CLN3, hits give low values 1.08 | locus YCL061C, strain MRC1 (second series), hits give low values 0.99 | locus YDR150W, strain NUM1, hits give low values 0.998 | locus YDR363W, strain ESC2, hits give low values 1.01 | locus YER002W, strain NOP16, hits give low values 1.05 | locus YGR078C, strain PAC10, hits give low values 0.988 | locus YGR229C, strain SMI1, hits give low values 0.991 | locus YJR075W, strain HOC1, hits give low values 0.981 | locus YMR263W, strain SAP30, hits give low values 0.984 | locus YMR307W, strain GAS1, hits give low values 1 | locus YNL175C, strain NOP13, hits give low values 1 | locus YNL197C, strain WHI3, hits give low values 0.982 | locus YNL224C, strain SQS1, hits give low values 1 | locus YNL322C, strain KRE1, hits give low values 0.992 | locus YOR083W, strain WHI5 (second series), hits give low values 0.988 | locus YPL055C, strain LGE1, hits give low values 1
